Measurements taken from PubChem BioAssay (NCI).
This is part of a sample that, as a whole, favours compounds with a hit. Of some 83,000 tested, about 20% had one in any assay.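 Note: values are percent growth. 100 is the growth of untreated cells, values between 100 and 0 indicate rising inhibition; between -100 and 0 indicates cell death.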 Activity calls are given as the source filed them.

system: HCT-15 colon; assay: NCI-60 one-dose screen, 48 h (100 = growth as untreated, 0 = no growth, -100 = all killed); details: 10 µM unless noted
Experimental: Growth inhibition of the HCT-15 human tumor cell line is measured as a screen for anti-cancer activity. Cells are grown in 96 well plates and exposed to the test compound for 48 hours. Compounds are tested at a single concentration, which is 10^-5 M for most compounds. The reported endpoint is percent growth (GI% or GIPRCNT), where numbers from 0 - 100% represent growth inhibition, and numbers from -100% - 0 represent cell death. For example, a value of 40 represents 60% growth inhibition. A value of 0 means no net growth occurred over the course of the experiment. A value of -40 indicates 40% of cells at the beginning of the experiment died by the end of the experiment. A value of -100 means all cells are dead at the end of the experiment.
NCI-60 Human Tumor Cell Lines Screen was performed using the standard one-dose NCI protocol, which is described in more detail at https://dtp.cancer.gov/discovery_development/nci-60/default.htm.
Compounds with GIPRCNT values below 10 were considered active. Activity score was based on GIPRCNT using the following formula: […]
Score is 0 for GIPRCNT values of 100 or above, 50 for GIPRCNT values of 0, and 100 for GIPRCNT values of -100.

SMILES	growth
COc1cccc(NC(=O)c2sc3nc4c(cc3c2N)CCCC4)c1	20.8% (inactive)
c1cncc(CNc2ccccc2-c2nnc(Nc3ccc4c(c3)OCCO4)o2)c1	19% (inactive)
CCN(Cc1ccccc1)c1ccc(SC#N)cc1	64.8% (inactive)
CC(Br)C(O)c1cc2c(cc1Br)OCO2 (stereo not given)	102% (inactive)
COc1ccc(-c2nc3sccn3c2-c2ccnc(NCCCNS(=O)(=O)c3ccc(F)cc3)n2)cc1	2.92% (active)
O=C(Nc1ccc(I)cc1)c1cc([N+](=O)[O-])ccc1O	36.7% (inactive)
Cc1ccc2c(c1)ncn2-c1ncnc2c1CC(C)c1ccccc1N2C (stereo not given)	8.43% (active)
CCCCCCCCCCC/C=C\C[C@H](O)C/C=C1/C(=O)C=C[C@@H]1C/C=C\CCCC(=O)OC	-43% (active)
CC/C=C\C/C=C\C[C@H]1C/C=C2/C(=O)C=C[C@H]2C/C=C\CCC(=O)O1	-14.6% (active)
Cn1c(-c2nonc2NC(=O)c2ccc(F)cc2)nc2ccccc21	103% (inactive)
O=c1[nH]c2ccccc2cc1-c1nnc(Cc2ccccc2)o1	49% (inactive)
COc1ccc(/C=C\c2cc(OC)c(OC)c(OC)c2)c(NS(=O)(=O)c2ccc(C(C)(C)C)cc2)c1O	15.5% (inactive)
CCN(C(=O)c1cc2ccccc2[nH]1)[C@H]1CCC[C@@H](NCc2ccc(OC)cc2)C1	81% (inactive)
O=C1C2=C(C(=O)c3c(O)ccc(O)c31)N(c1cccnc1)Cc1ccccc1O2	-32.8% (active)
Nc1nc(-c2ccccc2)cs1	106% (inactive)
COc1ccc(/C=C/c2nc(N3CCOCC3)c3cc(F)c(F)cc3n2)cc1OC	36.3% (inactive)
O=C(c1ccccc1)C(Cl)C(Cl)c1ccccc1 (stereo not given)	-7.84% (active)
CC(=O)Nc1nc(C(=O)N2N=C(C)/C(=C/c3ccc(Cl)cc3)C2=O)cs1	100% (inactive)
O=C(Nc1ccc(Cl)cc1)c1cc(-c2ccc(F)cc2)c2sc(=O)[nH]c2n1	13.1% (inactive)
COc1ccc(C(=O)/C=C/c2ccc(/C=C/c3cc(OC)c(OC)c(OC)c3)cc2)cc1	33.6% (inactive)

SMILES	growth
CNC(=O)c1cc(Oc2ccc3c(c2)sc2nc(-c4ccc(Cl)cc4)cn23)ccn1	83.6% (inactive)
N=C(N)c1ccc(-c2ccc(-c3ccc(Cl)cc3)o2)nc1	-75.1% (active)
COc1cc(C2C=C(C)N=C3SC=CN32)cc(OC)c1OC (stereo not given)	106% (inactive)
O=S(=O)(NCCCNc1nccc(-c2c(-c3ccccc3)nc3sccn23)n1)c1ccc(F)cc1	19.4% (inactive)
COc1ccc(-c2nc(-c3ccccc3)c(-c3ccccc3)n2C2CC2)cc1OC1CCCCC1	41.7% (inactive)
COc1ccc(-c2nc(-c3nc4ccc(F)cc4[nH]3)cc3c2[nH]c2ccccc23)cc1	36.1% (inactive)
COc1ccc(/C=N/NC(=O)Cn2c(Cc3cccc4ccccc34)nc3ccccc32)cc1	95.7% (inactive)
CC1Cc2c(N(C)C)ncnc2N(C)c2ccc(O)cc21 (stereo not given)	50.5% (inactive)
C=C1C(=O)O[C@H]2[C@H]1CC/C(COC(=O)NCc1cc(OC)c(OC)c(OC)c1)=C\CC[C@@]1(C)O[C@@H]21	42.3% (inactive)
CC[C@H](C)[C@@H]1NC(=O)[C@H]([C@@H](C)O)NC(=O)C(Cc2ccccc2)NC(=O)[C@@H]2CCCN2C(=O)C(C(C)C)NC(=O)C(Cc2ccccc2)NC(=O)CNC(=O)[C@@H]2CCCN2C1=O (stereo not given in full)	77.2% (inactive)
Cn1cc(C=O)c2ccccc21	103% (inactive)
COc1ccc(OC)c(/C=C2\Oc3cc(OCCN4CCCC4)ccc3C2=O)c1	93.7% (inactive)
C=CCc1cc(Cl)cc2c(OC(C)=O)c(C(C)=O)c(-c3ccccc3)nc12	108% (inactive)
CC(CCc1ccccc1)NC(=O)c1n[nH]c(=O)c2ccccc12 (stereo not given)	101% (inactive)
COC(=O)[C@H]1[C@H](OC)[C@@H](OC(=O)/C=C/c2ccncc2)CC2CN3CCc4c([nH]c5cc(OC)ccc45)[C@@H]3C[C@@H]21 (stereo not given in full)	75.5% (inactive)
CC(C)(C)c1ccc(S(=O)(=O)Oc2ccc3c4c(c(=O)oc3c2)CCCCC4)cc1	30.5% (inactive)
COc1ccc(-c2nc3sccn3c2-c2ccnc(NCCCNS(=O)(=O)c3ccc4ccccc4c3)n2)cc1	44.9% (inactive)
COc1cc(OC)c(C(=O)/C=C/c2cccc(C#N)c2)c(OC)c1	3.28% (active)
c1ccc(CCn2nnc3c(Nc4ccc(N5CCOCC5)cc4)ncnc32)cc1	70.7% (inactive)
CCCn1c(=S)sc2c(Cl)nc(C)nc21	12.7% (inactive)
